This note sets out measurements from paper PMC7862700, “An all-to-all approach to the identification of sequence-specific readers for epigenetic DNA modifications on cytosine”.

Common to all, as to assay: DAPPL (digital affinity profiling via proximity ligation, sequencing); 10 mM Tris-HCl pH 7.5, 50 mM NaCl, 1 mM DTT, 4% glycerol, room temperature, 30 min; GST-TFs on glutathione beads, 16-mer random dsDNA library, 0.1% formaldehyde crosslink after washing; high values mean tight binding
Conditions in all cases: protein: recombinant; tags: N-terminal GST; dsDNA, one strand shown

Assay [1] addresses T1, ELK1 (Homo sapiens, UniProt P19419 1-428).
T1 sequence: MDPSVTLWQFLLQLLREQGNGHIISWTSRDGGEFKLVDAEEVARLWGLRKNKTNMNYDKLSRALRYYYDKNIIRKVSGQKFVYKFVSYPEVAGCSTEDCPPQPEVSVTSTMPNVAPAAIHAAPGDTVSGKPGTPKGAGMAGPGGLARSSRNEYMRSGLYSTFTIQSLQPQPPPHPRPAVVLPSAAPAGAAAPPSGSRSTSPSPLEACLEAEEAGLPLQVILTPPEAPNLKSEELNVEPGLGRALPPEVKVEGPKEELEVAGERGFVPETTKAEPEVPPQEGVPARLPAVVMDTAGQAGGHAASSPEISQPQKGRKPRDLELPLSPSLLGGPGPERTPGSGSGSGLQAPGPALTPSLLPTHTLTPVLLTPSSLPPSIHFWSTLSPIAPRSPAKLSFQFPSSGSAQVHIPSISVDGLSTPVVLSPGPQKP
The method, boiled down: (§1)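 GST fusions of human transcription factors were expressed in yeast and captured with glutathione beads. Once given DNA barcodes and pooled alongside a tag-only sample, they were incubated for 30 min at room temperature with 200 nmole of a random double-stranded 16-mer DNA library in Tris/NaCl/DTT/glycerol buffer, then washed, crosslinked (0.1% formaldehyde), proximity-ligated, PCR-amplified and sequenced on an Illumina NextSeq500. The binding signal of each hexamer is its read frequency for a factor divided by its frequency for the tag-only sample.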

Assay [2] deals with T2, GABPA (Homo sapiens, UniProt Q06546 1-454).
T2 sequence: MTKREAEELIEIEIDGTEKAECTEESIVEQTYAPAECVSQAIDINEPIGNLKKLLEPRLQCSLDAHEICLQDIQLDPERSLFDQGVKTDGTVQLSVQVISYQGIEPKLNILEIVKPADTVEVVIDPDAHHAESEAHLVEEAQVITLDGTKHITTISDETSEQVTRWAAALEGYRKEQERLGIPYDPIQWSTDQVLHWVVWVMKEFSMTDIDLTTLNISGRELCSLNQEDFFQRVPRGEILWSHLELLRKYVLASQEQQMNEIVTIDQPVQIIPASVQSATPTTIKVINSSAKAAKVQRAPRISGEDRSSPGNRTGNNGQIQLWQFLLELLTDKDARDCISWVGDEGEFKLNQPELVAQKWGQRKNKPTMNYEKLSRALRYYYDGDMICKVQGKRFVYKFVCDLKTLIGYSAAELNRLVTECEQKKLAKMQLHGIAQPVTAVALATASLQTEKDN
The method, boiled down:
as §1

For assay [3], the target named is T3, ERG (Homo sapiens, UniProt P11308 1-479).
T3 sequence: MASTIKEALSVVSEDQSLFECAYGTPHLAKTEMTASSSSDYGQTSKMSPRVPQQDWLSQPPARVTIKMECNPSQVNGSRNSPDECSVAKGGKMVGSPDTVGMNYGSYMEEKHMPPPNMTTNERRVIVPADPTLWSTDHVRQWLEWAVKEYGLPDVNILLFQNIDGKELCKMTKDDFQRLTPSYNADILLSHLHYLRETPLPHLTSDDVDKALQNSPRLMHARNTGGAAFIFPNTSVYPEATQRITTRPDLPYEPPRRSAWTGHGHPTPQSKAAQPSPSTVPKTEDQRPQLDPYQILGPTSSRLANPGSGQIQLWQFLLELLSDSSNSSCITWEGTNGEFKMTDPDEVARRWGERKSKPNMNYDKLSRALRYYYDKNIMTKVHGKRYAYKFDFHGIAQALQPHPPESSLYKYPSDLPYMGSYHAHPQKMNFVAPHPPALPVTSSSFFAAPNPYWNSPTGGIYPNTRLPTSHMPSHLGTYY
The method in brief:
as §1

Assay [4] deals with ELF1 (Homo sapiens, UniProt P32519 1-619). The method in brief:
as §1

Assay [5] deals with T4, EHF (Homo sapiens, UniProt Q9NZC4 1-300).
T4 sequence: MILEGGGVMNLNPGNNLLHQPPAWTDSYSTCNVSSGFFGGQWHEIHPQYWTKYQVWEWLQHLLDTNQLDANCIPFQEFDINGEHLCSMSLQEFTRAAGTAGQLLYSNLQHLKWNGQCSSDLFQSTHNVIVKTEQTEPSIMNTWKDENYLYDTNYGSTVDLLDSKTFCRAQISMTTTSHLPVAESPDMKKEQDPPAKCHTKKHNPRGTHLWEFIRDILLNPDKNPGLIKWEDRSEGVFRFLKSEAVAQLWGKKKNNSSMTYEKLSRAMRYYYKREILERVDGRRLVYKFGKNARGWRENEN
The method, boiled down: as §1

Assay [6] addresses SPI1 (Homo sapiens, UniProt P17947 1-270). The method in brief:
as §1

Assay [7] addresses SPIB (Homo sapiens, UniProt Q01892 1-262). The method in brief:
as §1

Assay [8] addresses ETV5 (Homo sapiens, UniProt P41161 1-510). The method in brief: as §1
In assay [9] the target is ELF4 (Homo sapiens, UniProt Q99607 1-663). The method in brief: as §1
Chain of ELF4 (Q99607 whole entry): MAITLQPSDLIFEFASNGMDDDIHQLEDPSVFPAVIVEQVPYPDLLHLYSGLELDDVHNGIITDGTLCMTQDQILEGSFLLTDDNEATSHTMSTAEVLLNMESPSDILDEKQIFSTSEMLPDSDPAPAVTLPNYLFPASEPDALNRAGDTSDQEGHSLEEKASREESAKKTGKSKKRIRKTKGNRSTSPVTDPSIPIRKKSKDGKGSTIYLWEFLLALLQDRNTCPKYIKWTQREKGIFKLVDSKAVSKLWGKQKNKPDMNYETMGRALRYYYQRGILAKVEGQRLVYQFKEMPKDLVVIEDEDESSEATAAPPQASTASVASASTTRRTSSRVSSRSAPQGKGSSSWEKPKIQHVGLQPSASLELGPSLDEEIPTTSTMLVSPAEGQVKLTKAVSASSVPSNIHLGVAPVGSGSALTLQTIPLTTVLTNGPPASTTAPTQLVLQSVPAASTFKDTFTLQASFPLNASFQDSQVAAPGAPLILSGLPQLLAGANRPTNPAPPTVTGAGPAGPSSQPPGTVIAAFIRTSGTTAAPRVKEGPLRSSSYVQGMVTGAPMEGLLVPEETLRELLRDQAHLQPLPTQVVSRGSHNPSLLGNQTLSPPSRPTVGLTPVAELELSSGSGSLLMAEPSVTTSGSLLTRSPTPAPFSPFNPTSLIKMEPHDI
The target of assay [10] is T5, ELK4 (Homo sapiens, UniProt P28324-2 1-405).
T5 sequence: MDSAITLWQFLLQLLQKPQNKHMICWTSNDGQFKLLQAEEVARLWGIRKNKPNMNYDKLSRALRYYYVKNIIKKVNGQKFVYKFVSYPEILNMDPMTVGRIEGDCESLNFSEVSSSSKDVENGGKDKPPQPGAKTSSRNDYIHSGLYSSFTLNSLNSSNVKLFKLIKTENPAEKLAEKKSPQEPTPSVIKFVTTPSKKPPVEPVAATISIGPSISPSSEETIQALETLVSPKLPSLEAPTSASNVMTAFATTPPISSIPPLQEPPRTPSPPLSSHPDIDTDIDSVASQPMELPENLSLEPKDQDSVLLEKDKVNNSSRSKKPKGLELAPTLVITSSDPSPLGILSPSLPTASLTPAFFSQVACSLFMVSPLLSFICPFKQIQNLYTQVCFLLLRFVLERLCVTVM
The method, boiled down:
as §1

For assay [11], the target named is T6, ETV2 (Homo sapiens, UniProt O00321 1-342).
T6 sequence: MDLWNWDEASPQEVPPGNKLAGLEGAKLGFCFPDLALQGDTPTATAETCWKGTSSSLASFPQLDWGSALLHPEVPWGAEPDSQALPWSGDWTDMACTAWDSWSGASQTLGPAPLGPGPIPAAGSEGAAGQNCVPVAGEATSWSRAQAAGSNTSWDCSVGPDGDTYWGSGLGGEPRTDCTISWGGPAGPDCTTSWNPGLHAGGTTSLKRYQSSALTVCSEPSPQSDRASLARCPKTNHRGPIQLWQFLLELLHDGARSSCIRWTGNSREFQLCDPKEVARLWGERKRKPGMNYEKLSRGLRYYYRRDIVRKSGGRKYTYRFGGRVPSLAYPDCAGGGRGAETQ
The method in brief: as §1

The target in assay [12] is T7, ELF3 (Homo sapiens, UniProt P78545 1-371).
T7 sequence: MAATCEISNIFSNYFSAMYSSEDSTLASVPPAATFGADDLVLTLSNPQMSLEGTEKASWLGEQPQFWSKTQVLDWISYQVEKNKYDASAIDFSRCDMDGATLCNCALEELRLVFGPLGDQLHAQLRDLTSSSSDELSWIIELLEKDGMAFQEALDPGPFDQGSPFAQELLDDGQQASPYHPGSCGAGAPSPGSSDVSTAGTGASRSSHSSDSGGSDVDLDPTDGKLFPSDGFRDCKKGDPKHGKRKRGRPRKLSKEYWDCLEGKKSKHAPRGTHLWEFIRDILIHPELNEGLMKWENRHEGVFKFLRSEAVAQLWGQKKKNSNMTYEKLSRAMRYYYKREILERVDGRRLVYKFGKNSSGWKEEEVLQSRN
The method in brief:
as §1

The target in assay [13] is ETV1 (Homo sapiens, UniProt P50549 1-477). The method, boiled down: as §1
Chain of ETV1 (P50549 whole entry): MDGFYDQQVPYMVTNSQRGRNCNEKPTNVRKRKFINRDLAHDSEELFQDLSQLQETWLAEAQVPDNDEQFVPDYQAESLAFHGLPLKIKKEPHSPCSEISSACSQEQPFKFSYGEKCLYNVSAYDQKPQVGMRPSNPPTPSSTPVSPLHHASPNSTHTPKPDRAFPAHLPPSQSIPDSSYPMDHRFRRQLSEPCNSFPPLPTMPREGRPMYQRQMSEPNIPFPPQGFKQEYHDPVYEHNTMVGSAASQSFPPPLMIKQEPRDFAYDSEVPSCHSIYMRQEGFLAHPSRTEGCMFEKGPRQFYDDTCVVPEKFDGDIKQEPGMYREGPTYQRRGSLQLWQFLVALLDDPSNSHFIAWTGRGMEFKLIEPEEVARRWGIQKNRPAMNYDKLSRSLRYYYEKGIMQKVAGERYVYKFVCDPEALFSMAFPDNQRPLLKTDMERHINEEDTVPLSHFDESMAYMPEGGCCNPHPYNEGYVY
The target of assay [14] is T8, ERF (Homo sapiens, UniProt P50548 1-548).
T8 sequence: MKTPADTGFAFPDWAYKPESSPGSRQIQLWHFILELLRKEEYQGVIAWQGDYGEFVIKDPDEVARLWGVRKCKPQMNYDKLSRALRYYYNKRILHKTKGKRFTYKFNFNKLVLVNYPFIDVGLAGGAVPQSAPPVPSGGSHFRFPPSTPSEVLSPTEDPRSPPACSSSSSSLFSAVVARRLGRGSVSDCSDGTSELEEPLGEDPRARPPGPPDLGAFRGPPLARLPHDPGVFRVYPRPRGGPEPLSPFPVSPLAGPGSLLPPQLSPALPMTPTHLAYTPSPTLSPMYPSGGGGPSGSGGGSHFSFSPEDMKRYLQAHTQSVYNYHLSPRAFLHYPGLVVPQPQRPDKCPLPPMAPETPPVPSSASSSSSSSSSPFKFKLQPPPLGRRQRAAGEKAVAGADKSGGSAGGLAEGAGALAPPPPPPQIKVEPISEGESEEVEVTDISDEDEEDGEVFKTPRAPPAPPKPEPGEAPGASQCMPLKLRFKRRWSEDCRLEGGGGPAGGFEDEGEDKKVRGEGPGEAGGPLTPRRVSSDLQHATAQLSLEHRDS
The method in brief:
as §1

For assay [15], the target named is T9, ETV3L (Homo sapiens, UniProt Q6ZN32 1-361).
T9 sequence: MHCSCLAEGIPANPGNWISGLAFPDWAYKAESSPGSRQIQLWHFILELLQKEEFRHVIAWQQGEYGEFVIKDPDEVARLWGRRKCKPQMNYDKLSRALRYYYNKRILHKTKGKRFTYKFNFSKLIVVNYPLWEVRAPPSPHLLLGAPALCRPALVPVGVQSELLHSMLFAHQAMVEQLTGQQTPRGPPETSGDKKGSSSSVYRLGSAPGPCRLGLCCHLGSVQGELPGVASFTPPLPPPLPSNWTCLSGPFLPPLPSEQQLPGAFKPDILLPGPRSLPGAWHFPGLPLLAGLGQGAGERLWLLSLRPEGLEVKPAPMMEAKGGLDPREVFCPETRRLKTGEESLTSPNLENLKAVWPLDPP
The method in brief:
as §1

Assay [16] has as its target T10, ETS2 (Homo sapiens, UniProt P15036 1-469).
T10 sequence: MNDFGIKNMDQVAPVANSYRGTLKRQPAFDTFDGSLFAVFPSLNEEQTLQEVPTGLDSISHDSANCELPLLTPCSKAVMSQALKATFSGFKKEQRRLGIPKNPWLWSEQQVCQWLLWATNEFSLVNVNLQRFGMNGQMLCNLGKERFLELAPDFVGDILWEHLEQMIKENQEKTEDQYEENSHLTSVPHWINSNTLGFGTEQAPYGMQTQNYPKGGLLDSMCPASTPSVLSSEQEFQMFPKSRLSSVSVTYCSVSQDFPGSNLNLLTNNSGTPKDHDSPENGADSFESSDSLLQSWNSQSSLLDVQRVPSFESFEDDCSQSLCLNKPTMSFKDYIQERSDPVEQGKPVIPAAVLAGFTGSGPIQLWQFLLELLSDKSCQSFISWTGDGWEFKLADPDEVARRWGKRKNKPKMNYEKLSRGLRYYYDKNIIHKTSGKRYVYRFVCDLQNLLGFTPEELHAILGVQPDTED
The method in brief: as §1

For assay [17], the target named is T11, ETV7 (Homo sapiens, UniProt Q9Y603 1-341).
T11 sequence: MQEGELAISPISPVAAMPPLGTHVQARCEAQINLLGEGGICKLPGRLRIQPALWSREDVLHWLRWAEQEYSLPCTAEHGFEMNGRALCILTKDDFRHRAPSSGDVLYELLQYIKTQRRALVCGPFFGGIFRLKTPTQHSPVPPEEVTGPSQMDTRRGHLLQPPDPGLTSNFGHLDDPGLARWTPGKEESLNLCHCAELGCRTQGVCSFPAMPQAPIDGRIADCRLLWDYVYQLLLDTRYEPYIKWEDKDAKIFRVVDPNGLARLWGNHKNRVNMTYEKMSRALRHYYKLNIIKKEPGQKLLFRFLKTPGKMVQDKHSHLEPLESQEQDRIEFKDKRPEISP
The method in brief: as §1

The target of assay [18] is T12, ETV3 (Homo sapiens, UniProt P41162-2 1-143).
T12 sequence: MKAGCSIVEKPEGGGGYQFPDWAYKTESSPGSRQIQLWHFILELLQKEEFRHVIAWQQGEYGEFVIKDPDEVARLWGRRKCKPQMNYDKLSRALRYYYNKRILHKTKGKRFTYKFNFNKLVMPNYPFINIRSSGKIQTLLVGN
The method, boiled down: as §1

Assay [19] addresses ETV6 (Homo sapiens, UniProt P41212 1-452). The method, boiled down: as §1

Chain of ETV6 (P41212 whole entry): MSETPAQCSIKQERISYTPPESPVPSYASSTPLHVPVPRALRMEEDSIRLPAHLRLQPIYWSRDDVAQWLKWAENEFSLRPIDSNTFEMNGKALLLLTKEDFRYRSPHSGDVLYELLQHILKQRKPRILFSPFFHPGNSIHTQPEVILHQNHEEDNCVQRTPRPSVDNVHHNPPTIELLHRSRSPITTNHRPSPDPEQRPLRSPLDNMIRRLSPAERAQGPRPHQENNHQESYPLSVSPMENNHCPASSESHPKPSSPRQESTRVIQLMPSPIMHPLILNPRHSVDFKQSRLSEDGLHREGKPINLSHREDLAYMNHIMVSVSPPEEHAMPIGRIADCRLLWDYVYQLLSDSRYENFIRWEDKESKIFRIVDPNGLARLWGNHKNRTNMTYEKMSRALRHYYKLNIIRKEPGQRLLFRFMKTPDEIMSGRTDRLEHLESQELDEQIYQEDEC
Chain of ELF1 (P32519 whole entry): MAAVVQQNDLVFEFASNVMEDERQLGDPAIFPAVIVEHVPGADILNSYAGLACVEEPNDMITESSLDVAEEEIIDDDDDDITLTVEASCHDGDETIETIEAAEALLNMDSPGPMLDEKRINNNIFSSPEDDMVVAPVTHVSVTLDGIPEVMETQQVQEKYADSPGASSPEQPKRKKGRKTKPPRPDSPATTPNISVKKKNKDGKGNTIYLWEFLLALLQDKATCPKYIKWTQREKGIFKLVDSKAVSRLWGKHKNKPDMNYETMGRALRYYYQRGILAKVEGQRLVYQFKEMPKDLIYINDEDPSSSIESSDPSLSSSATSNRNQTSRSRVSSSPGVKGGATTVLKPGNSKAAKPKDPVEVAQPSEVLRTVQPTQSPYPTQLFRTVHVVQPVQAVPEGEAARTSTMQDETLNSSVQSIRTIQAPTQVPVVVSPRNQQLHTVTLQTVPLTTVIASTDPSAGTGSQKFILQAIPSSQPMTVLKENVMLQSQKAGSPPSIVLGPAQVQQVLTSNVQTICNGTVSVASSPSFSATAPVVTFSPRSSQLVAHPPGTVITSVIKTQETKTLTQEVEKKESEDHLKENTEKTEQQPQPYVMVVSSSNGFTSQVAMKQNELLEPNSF
Chain of ETV5 (P41161 whole entry): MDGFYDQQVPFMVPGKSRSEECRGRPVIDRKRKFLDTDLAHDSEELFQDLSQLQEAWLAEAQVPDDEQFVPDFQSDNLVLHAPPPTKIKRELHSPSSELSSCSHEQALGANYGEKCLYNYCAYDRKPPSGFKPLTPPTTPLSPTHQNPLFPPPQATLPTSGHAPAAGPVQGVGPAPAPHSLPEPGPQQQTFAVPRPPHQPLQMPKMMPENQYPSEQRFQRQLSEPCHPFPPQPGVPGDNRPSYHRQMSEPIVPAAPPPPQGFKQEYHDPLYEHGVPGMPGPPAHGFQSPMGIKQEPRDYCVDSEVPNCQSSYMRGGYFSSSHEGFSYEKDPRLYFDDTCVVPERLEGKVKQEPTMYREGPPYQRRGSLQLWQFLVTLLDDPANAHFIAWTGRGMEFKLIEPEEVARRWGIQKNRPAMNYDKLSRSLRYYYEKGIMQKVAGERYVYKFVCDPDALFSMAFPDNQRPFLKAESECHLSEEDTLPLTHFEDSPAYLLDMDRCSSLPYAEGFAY
Chain of SPIB (Q01892 whole entry): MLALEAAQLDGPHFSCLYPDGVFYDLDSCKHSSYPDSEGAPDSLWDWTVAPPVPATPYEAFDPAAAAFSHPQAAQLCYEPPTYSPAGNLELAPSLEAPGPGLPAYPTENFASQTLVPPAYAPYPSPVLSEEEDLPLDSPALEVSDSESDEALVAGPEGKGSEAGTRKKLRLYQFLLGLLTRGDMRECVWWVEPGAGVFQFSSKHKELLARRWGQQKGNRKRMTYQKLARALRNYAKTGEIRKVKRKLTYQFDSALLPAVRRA

Turning to TATGTC, the binding signal in assay [1] is 1.05 fold enrichment (6-mer frequency, TF over GST control); in assay [2], 1.17 fold enrichment (6-mer frequency, TF over GST control); in [3] it was 1.08 fold enrichment (6-mer frequency, TF over GST control); in assay [4] it was 1.11 fold enrichment (6-mer frequency, TF over GST control); in assay [5], 1.02 fold enrichment (6-mer frequency, TF over GST control); in assay [6] it was 1.06 fold enrichment (6-mer frequency, TF over GST control). Also, the binding signal in [7] was 1.16 fold enrichment (6-mer frequency, TF over GST control); in [8], 1.07 fold enrichment (6-mer frequency, TF over GST control); in assay [9], 1.14 fold enrichment (6-mer frequency, TF over GST control); in assay [10], 1.05 fold enrichment (6-mer frequency, TF over GST control); in assay [11], 1.02 fold enrichment (6-mer frequency, TF over GST control); in assay [12], 1.06 fold enrichment (6-mer frequency, TF over GST control). The binding signal in [13] is 1.05 fold enrichment (6-mer frequency, TF over GST control); in [14], 1.08 fold enrichment (6-mer frequency, TF over GST control); in assay [15], 1.16 fold enrichment (6-mer frequency, TF over GST control); in assay [16], 1.13 fold enrichment (6-mer frequency, TF over GST control); in assay [17] it was 1.06 fold enrichment (6-mer frequency, TF over GST control); in assay [18], 1.13 fold enrichment (6-mer frequency, TF over GST control). Further, the binding signal in assay [19] is 1.07 fold enrichment (6-mer frequency, TF over GST control).
